Assay outcomes (PubChem)
Many of the other results were omitted from the sample, so hits are more common in it than they were.
Sm TGR inh: inhibitors of Schistosoma mansoni thioredoxin glutathione reductase. purified TGR, DTNB reduction, TNB absorbance 405 nm. Potency, µM (doses to about 114 µM), inactives show at the top dose activity change, negative = inhibition, hits mostly inhibitors. 3% of 360,000 active; also: potency is read from the fitted curve at half-maximal effect; % is scaled to controls: 0 for no effect and ±100 for the full control effect; nearly all actives have a fitted effect of over 60% in size
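First, TGR (20 nM dispensed) and NADPH were mixed with compound. Second, a 15 min room-temperature incubation followed. Third, further NADPH and then DTNB were added to start the reaction. Finally, TNB absorbance was monitored kinetically.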
CHX counter-1: counter-screen hit for Shiga toxin inhibitors, cycloheximide. 12% of 300,000 active. cell reporter, cycloheximide protein synthesis inhibition counterscreen. max response, %; in the data active = max response mostly above about 13%, no sharp cut-off; inactive = mostly below about 14%; also: read at 38.3 µM for the half of the compounds with a filed dose; 0% is about no effect
Shiga toxin inh: blocks Shiga toxin action in Vero cells | AID 2315 | Vero cells, Shiga toxin protein synthesis inhibition reporter | 9.2% of 290,000 active | inhibition, % at 38.7 µM; in the data active = inhibition mostly above about 28%, no sharp cut-off; inactive = mostly below about 43%; also: 0% is about no effect
LmPK inh: LmPK (Leishmania mexicana) enzyme inhibition; Potency, µM (series often up to 57.5 µM), for inactives: at the top dose activity change, negative = inhibition, actives largely listed as inhibitors; purified LmPK, Kinase-Glo ATP luminescence, 1 h; 0.37% of 290,000 active; AID 1721; also: potency is read from the fitted curve at half-maximal effect; % is scaled to controls: 0 for no effect and ±100 for the full control effect
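Purified LmPK (0.1 nM) converted ADP (0.1 mM) to ATP with PEP (0.5 mM) in imidazole buffer pH 7.2 with KCl and MgCl2, 1 h at room temperature. ATP was read by Kinase-Glo luminescence; data normalized to uninhibited and no-enzyme controls.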
Giardia FBPA inh-1: inhibitors of Giardia lamblia fructose-1,6-bisphosphate aldolase. A8B2U2. purified Giardia FBPA. Potency, µM (series often up to 59.6 µM), for inactives: top-dose activity, negative = inhibition, hits mostly inhibitors. 0.71% of 290,000 active; also: potency is read from the fitted curve at half-maximal effect; % is scaled to controls: 0 for no effect and ±100 for the full control effect; nearly all actives have a fitted effect of over 55% in size
Target sequence (A8B2U2 whole entry, looked up): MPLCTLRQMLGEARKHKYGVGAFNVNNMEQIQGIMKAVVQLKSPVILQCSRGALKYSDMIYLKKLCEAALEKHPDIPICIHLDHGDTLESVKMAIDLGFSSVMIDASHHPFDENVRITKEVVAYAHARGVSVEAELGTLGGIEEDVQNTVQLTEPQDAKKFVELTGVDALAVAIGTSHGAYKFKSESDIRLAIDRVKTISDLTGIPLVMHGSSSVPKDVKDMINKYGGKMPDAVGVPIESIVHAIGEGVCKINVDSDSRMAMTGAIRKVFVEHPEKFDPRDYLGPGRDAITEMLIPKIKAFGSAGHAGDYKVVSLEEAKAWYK
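40 nM FBPA preincubated 10 min at RT with compound (up to 57.5 uM final), then substrate plus GAPDH/TPI/NAD/arsenate coupling and diaphorase/resazurin added. Fluorescence read after 20 min at RT, 525/598 nm.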
TbPYK inhibitor: T. brucei pyruvate kinase inhibition; Q57TT1; TbPYK enzyme, Kinase-Glo Plus ATP luminescence, 45 min; Potency, µM (top dose mostly 76.8 µM), without a hit: at the highest dose activity, negative = inhibition, actives largely listed as inhibitors; 0.12% of 410,000 active; also: potency is read from the fitted curve at half-maximal effect; % is scaled to controls: 0 for no effect and ±100 for the full control effect; nearly all actives have a fitted effect of over 50% in size
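In this concentration-response screen, enzyme-free wells defined baseline while DMSO plates tracked drift. Each reaction combined TbPYK, substrate, compound and 130 uM ADP for 45 min at room temperature. Kinase-Glo Plus luminescence gave the signal.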
CHX counter-2: affects protein synthesis reporter in cycloheximide counter-screen | shares compounds with Shiga toxin inh | Cycloheximide counterscreen, protein synthesis reporter, Shiga toxin assay | Potency, µM (highest dose often 38.3 µM), for the others: top-dose activity (activation), usual class: activators | 3% of 510 active; calls by dose curve; also: potency is read from the fitted curve at half-maximal effect; 0% is about no effect
Giardia growth: inhibitors of Giardia lamblia growth; shares compounds with Giardia FBPA inh-1; Giardia lamblia trophozoite growth inhibition; Potency, µM (series often up to 57.5 µM), for the others: at the top dose activity change, negative = inhibition, usual class: inhibitors; 5% of 1,500 active; AID 2785;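 also: potency is read from the fitted curve at half-maximal effect; trophozoites exposed to compound for 48 h at 37 °C; % is scaled to controls: 0 for no effect and ±100 for the full control effect; nearly all actives have a fitted effect of over 70% in size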
Mammal cell tox: mammalian cytotoxicity of Giardia aldolase inhibitor hits; shares compounds with Giardia FBPA inh-1; mammalian cell viability counter-screen, qHTS; Potency, µM (top dose mostly 57.5 µM), for inactives: top-dose viability change, negative = toxicity, actives largely listed as inhibitors; 4% of 1,500 active; AID 2786;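 also: Chinese hamster ovary cells used as mammalian cytotoxicity surrogate; viability measured as cellular ATP by luminescence; potency is read from the fitted curve at half-maximal effect; compound exposure lasted 48 h before reading; % is scaled to controls: 0 for no effect and ±100 for the full control effect; nearly all actives have a fitted effect of over 60% in size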
Giardia FBPA inh-2: confirmation of Giardia fructose-bisphosphate aldolase inhibitors; shares compounds with Giardia FBPA inh-1; purified Giardia aldolase enzyme activity, qHTS; Potency, µM (series often up to 57.5 µM), without a hit: at the top dose activity change, negative = inhibition, actives largely listed as inhibitors; 5% of 1,500 active; AID 2787; also: potency is read from the fitted curve at half-maximal effect; % is scaled to controls: 0 for no effect and ±100 for the full control effect; nearly all actives have a fitted effect of over 45% in size
Rabbit aldolase: rabbit FBP aldolase inhibition by Giardia aldolase hits; AID 2794; Rabbit muscle FBPA enzyme inhibition, selectivity counter-screen; shares compounds with Giardia FBPA inh-1; 4% of 1,500 active; Potency, µM (series often up to 57.5 µM), without a hit: at the top dose activity, negative = inhibition, hits mostly inhibitors; also: potency is read from the fitted curve at half-maximal effect; % is scaled to controls: 0 for no effect and ±100 for the full control effect; nearly all actives have a fitted effect of over 60% in size
Target sequence (P00883 whole entry, looked up): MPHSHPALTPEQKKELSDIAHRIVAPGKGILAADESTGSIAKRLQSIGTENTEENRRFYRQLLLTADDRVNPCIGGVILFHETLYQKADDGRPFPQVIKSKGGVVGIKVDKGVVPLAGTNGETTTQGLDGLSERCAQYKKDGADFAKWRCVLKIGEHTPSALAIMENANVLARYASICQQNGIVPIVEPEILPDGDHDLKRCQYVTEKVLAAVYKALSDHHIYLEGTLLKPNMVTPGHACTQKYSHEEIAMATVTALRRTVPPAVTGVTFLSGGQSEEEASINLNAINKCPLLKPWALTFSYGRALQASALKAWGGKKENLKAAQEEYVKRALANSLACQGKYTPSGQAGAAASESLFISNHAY
GAPDH coupling: GAPDH inhibition flagged for Giardia aldolase hits; shares compounds with Giardia FBPA inh-1; GAPDH coupling enzyme counterscreen, biochemical, qHTS; Potency, µM (top dose mostly 57.5 µM), inactives show top-dose activity change, negative = inhibition, actives largely listed as inhibitors; 6% of 1,500 active; also: potency is read from the fitted curve at half-maximal effect; % is scaled to controls: 0 for no effect and ±100 for the full control effect; nearly all actives have a fitted effect of over 55% in size
An asterisk follows results filed as active; ? = inconclusive; · = no result shown; [ ] = remark or other dose. Unless noted, calls follow the shape of the dose curve; as a rule, active = well fitted curve in the direction sought with a large enough effect; inconclusive = small, poorly fitted or top-dose-only effect, or another doubt; inactive = no such curve, though single readings can be large; an effect the other way counts as inactive or inconclusive.

SMILES	Sm TGR inh	CHX counter-1	Shiga toxin inh	LmPK inh	Giardia FBPA inh-1	TbPYK inhibitor	CHX counter-2	others
CC(=O)c1cccc(NC(=O)/C(=C/c2ccco2)NC(=O)c2ccco2)c1	1%	2	27*	-9%	·	-22%	6%
O=C(CC1C(=O)NCCN1Cc1cccc(Oc2ccccc2)c1)NCC1CCOCC1 (stereo not drawn)	·	0	-5	-1%	-21%	-19%	·
C=CCc1cc(C)ccc1OCCOCCN1CCN(C)CC1	0%	-2	-8	-8%	16µM*	2%	·	Giardia growth=22%;Mammal cell tox=-7%;Giardia FBPA inh-2=1%;Rabbit aldolase=0%;GAPDH coupling=9%
COc1cccc2sc(Nc3nnc(-c4ccc(F)cc4)o3)nc12	-5%	19*	39	6%	16µM*	-7%	·	Giardia growth=67%;Mammal cell tox=-11%;Giardia FBPA inh-2=13%;Rabbit aldolase=-6%;GAPDH coupling=0%
CCOc1ccc(NC(=O)Cn2c(=O)n(-c3ccccc3)c(=O)c3ccc(C(=O)NCc4ccc5c(c4)OCO5)cc32)cc1	-1%	·	·	·	·	-1%	·
C=C1CCN(C(Cc2ccccc2)C(=O)NCc2ccc(Cl)cc2)S(=O)(=O)c2ccccc21 (stereo not drawn)	·	10	-2	·	1%	·	·
CC(C)(O[C@@H]1O[C@H](CO)[C@@H](O)[C@H](O)[C@H]1O)[C@H]1Cc2cc3ccc(=O)oc3cc2O1	2%	-4	-7	-4%	5%	1%	·
NC(=O)c1nnn(Cc2cc(Cl)c(C(=O)c3ccc(Cl)cc3)c(Cl)c2)c1N	·	·	·	·	·	3%	·
COC(=O)c1ccc(C)c(NC(=O)CCSc2ccc(Cl)cc2)c1	0%	10	100*	-5%	6%	1%	-3%
COc1cc(/C=C2\SC(c3ccccc3)=NC2=O)cc(Cl)c1O	·	1	-13	?	5.6µM*	?	·	Giardia growth=54%;Mammal cell tox=5%;Giardia FBPA inh-2=-26%;Rabbit aldolase=-26%;GAPDH coupling=2%
CCOc1ccccc1-c1ccc(C(=O)NCc2ccccc2)o1	?	10	13	2%	1%	-6%	·
Cc1ccc(NC(=O)c2cc(S(=O)(=O)N3CCCCC3)ccc2N2CCOCC2)c(C)c1	·	·	·	·	·	-1%	·
Cc1ccc(C(=S)N2CCN(Cc3ccccc3)CC2)cc1	-7%	3	-4	0%	16µM*	?	·	Giardia growth=?;Mammal cell tox=9%;Giardia FBPA inh-2=-6%;Rabbit aldolase=9%;GAPDH coupling=-16%
O=C(OCc1nnc(-c2ccccc2Br)o1)c1ccco1	·	·	·	·	·	-8%	·
COc1ccc2nc3cc(Cl)ccc3c(NCCCN3CCN(CCCNc4c5ccc(Cl)cc5nc5ccc(OC)cc45)CC3)c2c1	·	10	34*	·	1%	·	0%
CSc1ccccc1NC(=O)c1ccco1	-16%[11.4 µM]	-2	2	15%	-8%	-12%	·
O=C1NC(=Nc2ccc(O)cc2)S/C1=C\C=C\c1ccco1	14µM*	3	47*	5%	-8%	2%	?
COc1ccc(Nc2nc(N)nc(CSc3nc4ccccc4s3)n2)cc1	2%	·	·	·	·	2%	·
COc1ccc(CCNC(=O)c2ccc3nc(Cc4ccccc4)oc3c2)cc1OC	9%	·	·	·	·	10%	·
O=C(NCCc1ccccc1)C1CCCN1S(=O)(=O)c1ccccc1 (stereo not drawn)	-3%	8	22*	0%	6%	0%	4%
COc1cccc(C(=O)Nc2cccc(OCc3cc(=O)n4cccc(C)c4n3)c2)c1	-3%	·	·	·	·	9%	·
COC1OC(COCc2ccccc2)C(N)C(OCc2ccccc2)C1OCc1ccccc1 (stereo not drawn)	·	·	·	·	·	1%	·
Cc1c(O)cc2c(c1O)C(=O)CC(c1ccccc1)O2 (stereo not drawn)	-10%	-1	-4	4%	-3%	-4%	·
Cn1cc(Br)c(C(=O)N2CCc3ccccc32)n1	10%	9	active	-1%	7%	4%	6%
O=C(Cn1c(=O)n(Cc2ccc(C(=O)NCc3ccc4c(c3)OCO4)cc2)c(=O)c2ccccc21)Nc1cccc(Cl)c1	1%	·	·	·	·	2%	·
CCOC(=O)N1CCN(C(=O)CCC(=O)c2ccc(OCC)cc2)CC1	-1%	1	41*	-6%	2%	6%	-1%
C/C(N)=C(/C#N)C(=O)CSc1nnc(Cc2ccccc2F)n1N	-27%	1	-6	6%	-1%	1%	·
